{"source": "paper PMC11062922", "about": "(Nature Chemical Biology, 2023)", "design_in_all_cases": "species or system human, MV4-11 + K-562 + COLO205 + SK-N-BE2 + OVCAR-8", "key": {"CSNK1G1": {"test_system": "CSNK1G1", "details": "read-out: apparent Kd, n = 1"}, "MARK4": {"test_system": "MARK4", "details": "read-out: apparent Kd, compound concentrations: 100 nM and 1000 nM (sheet 'Samples'), n = 1"}, "STRADA": {"test_system": "STRADA", "details": "read-out: apparent Kd, compound concentrations: 100 nM and 1000 nM (sheet 'Samples'), n = 1"}, "ATM": {"test_system": "ATM", "details": "read-out: apparent Kd; compound concentrations: 100 nM and 1000 nM (sheet 'Samples'), CATDS: 2.5456508312119999E-2; n = 1"}, "BMP2K": {"test_system": "BMP2K", "details": "read-out: apparent Kd, compound concentrations: 100 nM and 1000 nM (sheet 'Samples'), n = 1"}, "FER": {"test_system": "FER", "details": "read-out: apparent Kd, compound concentrations: 100 nM and 1000 nM (sheet 'Samples'), n = 1"}, "MELK": {"test_system": "MELK", "details": "read-out: apparent Kd, n = 1"}, "PAK4": {"test_system": "PAK4", "details": "read-out: apparent Kd, compound concentrations: 100 nM and 1000 nM (sheet 'Samples'), n = 1"}, "PRKX;PRKY": {"test_system": "PRKX;PRKY", "details": "read-out: apparent Kd, compound concentrations: 100 nM and 1000 nM (sheet 'Samples'), n = 1"}, "RPS6KA6": {"test_system": "RPS6KA6", "details": "read-out: apparent Kd, compound concentrations: 100 nM and 1000 nM (sheet 'Samples'), n = 1"}, "ULK1": {"test_system": "ULK1", "details": "read-out: apparent Kd, compound concentrations: 100 nM and 1000 nM (sheet 'Samples'), n = 1"}, "DCTPP1": {"test_system": "DCTPP1", "details": "read-out: apparent Kd, n = 1"}, "MAP4K2": {"test_system": "MAP4K2", "details": "read-out: apparent Kd, n = 1"}, "PIK3C3": {"test_system": "PIK3C3", "details": "read-out: apparent Kd, n = 1"}, "TP53RK": {"test_system": "TP53RK", "details": "read-out: apparent Kd; compound concentrations: 100 nM and 1000 nM (sheet 'Samples'), CATDS: 0.13765543946778; n = 1"}, "IKBKE": {"test_system": "IKBKE", "details": "read-out: apparent Kd, n = 1"}, "ILK": {"test_system": "ILK", "details": "read-out: apparent Kd; compound concentrations: 100 nM and 1000 nM (sheet 'Samples'), CATDS: 4.6551408852927599E-2; n = 1"}, "COX5A": {"test_system": "COX5A", "details": "read-out: apparent Kd, n = 1"}, "CDC42": {"test_system": "CDC42", "details": "read-out: apparent Kd; compound concentrations: 100 nM and 1000 nM (sheet 'Samples'), CATDS: 3.5970497134968603E-2; n = 1"}, "[1]": {"details": "compound concentrations:100 nM and 1000 nM (sheet 'Samples')"}}, "note": "Like-named read-outs stand apart in the source and are kept apart here."}
{"smiles": "CS(=O)(=O)CCNCc1ccc(-c2ccc3ncnc(Nc4ccc(OCc5cccc(F)c5)c(C(F)(F)F)c4)c3c2)o1", "note": "[GW576484X]", "values": [{"measurement": "potency estimated from few doses", "setting": "CSNK1G1; compound concentrations: 100 nM and 1000 nM (sheet 'Samples'), CATDS: 5.4638885824274799E-2", "result": 1620, "unit": "nM"}, {"measurement": "potency estimated from few doses", "setting": "MARK4; CATDS: 5.9224998960535298E-2", "result": 1370, "unit": "nM"}, {"measurement": "potency estimated from few doses", "setting": "STRADA; CATDS: 5.2854601863181902E-2", "result": 1740, "unit": "nM"}]}
{"smiles": "O=C1N=C(NCc2cccs2)SC1Cc1ccc2ncccc2c1", "note": "(stereo not shown) [RO4629078-000]", "values": [{"measurement": "potency estimated from few doses", "setting": "ATM", "result": 123, "unit": "nM"}, {"measurement": "potency estimated from few doses", "setting": "BMP2K; CATDS: 1.0249270291889601E-2", "result": 630, "unit": "nM"}, {"measurement": "potency estimated from few doses", "setting": "FER; CATDS: 1.87753699623531E-2", "result": 195, "unit": "nM"}, {"measurement": "potency estimated from few doses", "setting": "MARK4; CATDS: 9.8317273929225003E-3", "result": 699, "unit": "nM"}, {"measurement": "potency estimated from few doses", "setting": "MELK; compound concentrations: 100 nM and 1000 nM (sheet 'Samples'), CATDS: 7.0296492391178304E-3", "result": 2190, "unit": "nM"}, {"measurement": "potency estimated from few doses", "setting": "PAK4; CATDS: 1.27068399594295E-2", "result": 391, "unit": "nM"}, {"measurement": "potency estimated from few doses", "setting": "PRKX;PRKY; CATDS: 7.8908157683285005E-3", "result": 1350, "unit": "nM"}, {"measurement": "potency estimated from few doses", "setting": "RPS6KA6; CATDS: 1.4576364077707399E-2", "result": 301, "unit": "nM"}, {"measurement": "potency estimated from few doses", "setting": "ULK1; CATDS: 1.26661320847058E-2", "result": 394, "unit": "nM"}]}
{"smiles": "CN1C(=O)c2ccccc2N(C)c2nc(Nc3cnn(C4CCNCC4)c3)ncc21", "note": "[XMD-17-51]", "values": [{"measurement": "potency estimated from few doses", "setting": "BMP2K; CATDS: 1.6944830002157098E-2", "result": 771, "unit": "nM"}, {"measurement": "potency estimated from few doses", "setting": "MARK4; CATDS: 2.0662278149912901E-2", "result": 412, "unit": "nM"}, {"measurement": "potency estimated from few doses", "setting": "ULK1; CATDS: 5.3093581497725799E-2", "result": 45.5, "unit": "nM"}]}
{"smiles": "O=C1N=C(NCCc2cccc(Cl)c2)S/C1=C\\c1ccc2ncccc2c1", "note": "[RO4509201-000]", "values": [{"measurement": "potency estimated from few doses", "setting": "DCTPP1; compound concentrations: 100 nM and 1000 nM (sheet 'Samples'), CATDS: 5.6638769409894603E-2", "result": 1590, "unit": "nM"}]}
{"smiles": "Cc1cccc(Nc2nc(NCCN)ncc2C(N)=O)c1", "note": "[GSK1292139B]", "values": [{"measurement": "potency estimated from few doses", "setting": "MAP4K2; compound concentrations: 100 nM and 1000 nM (sheet 'Samples'), CATDS: 7.8363425236556997E-2", "result": 1110, "unit": "nM"}, {"measurement": "potency estimated from few doses", "setting": "PAK4; CATDS: 9.0340207585202004E-2", "result": 778, "unit": "nM"}]}
{"smiles": "CCc1nc(-c2cccc(N(C)S(=O)(=O)c3ccccc3)c2)c(-c2ccnc(Nc3ccc(N4CCN(C(C)=O)CC4)nc3)n2)s1", "note": "[GSK1645895A]", "values": [{"measurement": "potency estimated from few doses", "setting": "PIK3C3; compound concentrations: 100 nM and 1000 nM (sheet 'Samples'), CATDS: 0.15936807020930999", "result": 1340, "unit": "nM"}, {"measurement": "potency estimated from few doses", "setting": "TP53RK", "result": 1940, "unit": "nM"}]}
{"smiles": "CCn1cc(-c2ccnc3[nH]c(-c4cccc(CN(C)C)c4)cc23)c(-c2ccc(NC(=O)N(C)C)cc2)n1", "note": "[GSK1070916]", "values": [{"measurement": "potency estimated from few doses", "setting": "IKBKE; [1]", "result": 1960, "unit": "nM"}, {"measurement": "potency estimated from few doses", "setting": "PIK3C3; [1]", "result": 1500, "unit": "nM"}]}
{"smiles": "O=C1N=C(NCC(CO)c2ccccc2)S/C1=C\\c1ccc2ncccc2c1", "note": "(stereo not shown) [RO4582641-000]", "values": [{"measurement": "potency estimated from few doses", "setting": "PRKX;PRKY; CATDS: 6.1310776599809498E-2", "result": 1910, "unit": "nM"}]}
{"smiles": "CC(C)c1cc(-c2ccc3c(N)n[nH]c3c2)nc(N)n1", "note": "[GSK2250882A]", "values": [{"measurement": "potency estimated from few doses", "setting": "MELK; [1]", "result": 1300, "unit": "nM"}]}
{"smiles": "O=C1N=C(NCc2ccccc2)S/C1=C\\c1ccc2ncccc2c1", "note": "[RO4442080-000]", "values": [{"measurement": "potency estimated from few doses", "setting": "PRKX;PRKY; CATDS: 0.10891085030607001", "result": 835, "unit": "nM"}]}
{"smiles": "COc1ccc(Nc2nccc(N3CCC(NC(=O)Nc4ccc5c(c4)OCO5)C3)n2)cc1", "note": "(stereo not shown) [GSK1379745A]", "values": [{"measurement": "potency estimated from few doses", "setting": "CSNK1G1; compound concentrations: 100 nM and 1000 nM (sheet 'Samples'), CATDS: 3.8833809861808503E-2", "result": 1600, "unit": "nM"}, {"measurement": "potency estimated from few doses", "setting": "ILK", "result": 1110, "unit": "nM"}, {"measurement": "potency estimated from few doses", "setting": "STRADA; CATDS: 3.4015058114393301E-2", "result": 2210, "unit": "nM"}]}
{"smiles": "COc1cccc(-n2ncc3c(N/N=C/c4ccc(C(=O)NCCN(C)C)cc4)ncnc32)c1.Cl", "note": "[GW784307A]", "values": [{"measurement": "potency estimated from few doses", "setting": "BMP2K; CATDS: 2.5475842805915101E-2", "result": 2050, "unit": "nM"}, {"measurement": "potency estimated from few doses", "setting": "COX5A; compound concentrations: 100 nM and 1000 nM (sheet 'Samples'), CATDS: 2.84173796904106E-2", "result": 1280, "unit": "nM"}]}
{"smiles": "CS(=O)(=O)Cc1ccc(Nc2nccc(-c3c(-c4cccc(NC(=O)C5CCCCC5)c4)nn4ncccc34)n2)cc1", "note": "[GSK350559A]", "values": [{"measurement": "potency estimated from few doses", "setting": "MAP4K2; [1]", "result": 1890, "unit": "nM"}]}
{"smiles": "COc1ccccc1CNC1=NC(=O)/C(=C/c2ccc3ncccc3c2)S1", "note": "[RO4503315-000]", "values": [{"measurement": "potency estimated from few doses", "setting": "DCTPP1; compound concentrations: 100 nM and 1000 nM (sheet 'Samples'), CATDS: 6.8298728287036994E-2", "result": 1390, "unit": "nM"}]}
{"smiles": "CNC(=O)c1ccccc1Nc1nc(Nc2cccc(CS(C)(=O)=O)c2)ncc1C.O=CO", "note": "[GSK1520489A]", "values": [{"measurement": "potency estimated from few doses", "setting": "IKBKE; compound concentrations: 100 nM and 1000 nM (sheet 'Samples'), CATDS: 1.0336564492146301E-2", "result": 1110, "unit": "nM"}, {"measurement": "potency estimated from few doses", "setting": "MELK; compound concentrations: 100 nM and 1000 nM (sheet 'Samples'), CATDS: 9.6320632964756892E-3", "result": 1610, "unit": "nM"}]}
{"smiles": "O=S(=O)(c1ccc(-c2ccnc3[nH]ccc23)cc1)N1CCCC1", "note": "[GSK846226A]", "values": [{"measurement": "potency estimated from few doses", "setting": "COX5A; [1]", "result": 848, "unit": "nM"}, {"measurement": "potency estimated from few doses", "setting": "DCTPP1; [1]", "result": 2150, "unit": "nM"}]}
{"smiles": "CN1CCN(Cc2ccc(-c3ccc4c(Nc5ccc(Oc6ccccn6)cc5)ccnc4c3)o2)CC1", "note": "[GW567140X]", "values": [{"measurement": "potency estimated from few doses", "setting": "CDC42", "result": 1290, "unit": "nM"}]}
{"smiles": "CN(C)Cc1ccc(-c2ccc3c(Nc4ccc(Oc5ccccn5)cc4)ccnc3c2)o1", "note": "[GW567148X]", "values": [{"measurement": "potency estimated from few doses", "setting": "FER; CATDS: 2.46743192274099E-2", "result": 568, "unit": "nM"}, {"measurement": "potency estimated from few doses", "setting": "RPS6KA6; CATDS: 2.11191304038983E-2", "result": 847, "unit": "nM"}]}
{"smiles": "CC(=O)c1c(-c2ccncc2)[nH]c(-c2ccncc2)c1C", "note": "[GW493036X]", "values": [{"measurement": "potency estimated from few doses", "setting": "CSNK1G1; [1]", "result": 717, "unit": "nM"}]}
